Assay results from PubChem BioAssay (NCATS).
Records with an inconclusive call do not appear. Calls of active or inactive are those of the source. The call rests on the fitted dose curve; in most records, active means well fitted curve in the direction sought with a large enough effect; inconclusive means small, poorly fitted or top-dose-only effect, or another doubt; inactive means no such curve, though single readings can be large; an effect the other way counts as inactive or inconclusive.

Columns and labels:
[1] = Cellular Toxicity (caspase-3) Mesangial (AID 660); conditions: mesangial cells, normalized: DMSO 0%, 100 µM tamoxifen 100%; at 91.7 µM (top of the series);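 further: cells exposed to compound for 16 h before the caspase read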
Method in brief: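 Human renal glomerular mesangial cells (1000/well) were treated with compounds for 16 h at 37 °C in complete medium, then caspase 3/7 activity was read by Caspase-Glo luminescence. Data were normalized to DMSO and 100 uM tamoxifen; AC50 from Hill fits.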

[2] = Cellular Toxicity (caspase-3) SK-N-SH (AID 661);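 further: 0% = DMSO basal and 100% = 10 µM staurosporine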
Method in brief: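 SK-N-SH human neuroblastoma cells (1500/well) were treated with compounds for 16 hr at 37 °C in complete medium; caspase 3/7 activity was read by Caspase-Glo luminescence. AC50 came from Hill fits of data normalized to DMSO and 10 uM staurosporine.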

[3] = Cellular Toxicity (caspase-3) H-4-II-E (AID 663); conditions: H-4-II-E rat hepatoma, scaled: DMSO 0%, 100 µM tamoxifen 100%; at 92.2 µM (top of the series);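 further: cells exposed to compound for 16 hr before readout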
Method in brief: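 Luminescence from caspase-cleaved aminoluciferin substrate, read 20 min after reagent addition, reports caspase 3/7 activation in rat H-4-II-E cells after 16 hr compound exposure. Normalized to DMSO (basal) and 100 uM tamoxifen (100%); AC50 from Hill fits.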

[4] = Cellular Toxicity (caspase-3) Hek293 (AID 664); conditions: HEK293 caspase-3 activation, DMSO = 0%, 100 µM tamoxifen = 100%; at 92.2 µM (top of the series);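 further: cells exposed to compound for 16 h at 37 °C before readout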
Method in brief: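 HEK293 cells were exposed to compounds in complete medium for 16 hr at 37 °C, then caspase-3/7 activity was read by Caspase-Glo 3/7 luminescence after 20 min at room temperature. Data normalized to DMSO and 100 uM tamoxifen; AC50 from Hill fits.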

[5] = Cellular Toxicity (caspase-3) N2a (AID 665);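 further: compound exposure lasted 16 h at 37 °C before readout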
Method in brief: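 Mouse N2a neuroblastoma cells (1500/well) were treated with compounds for 16 h at 37 °C, then caspase-3/7 activity was read by Caspase-Glo luminescence after 1 h at room temperature. Data were normalized to DMSO and 10 uM staurosporine; AC50 from Hill fits.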

[6] = Cellular Toxicity (caspase-3) NIH 3T3 (AID 666);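 further: 0% = DMSO basal and 100% = 100 µM tamoxifen stimulation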
Method in brief: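 Mouse NIH 3T3 fibroblasts (1000 cells/well) were treated with compound for 16 hr at 37°C in complete medium; caspase-3/7 activity was read by Caspase-Glo luminescence. Normalized to DMSO and 100 uM tamoxifen; AC50 from Hill fits.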

[7] = Cellular Toxicity (caspase-3) Renal Proximal Tubule (AID 667); conditions: Potency: caspase-3 activation;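 further: cells exposed to compound for 16 hours at 37 °C before detection; 0% = DMSO basal and 100% = 10 µM staurosporine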
Method in brief: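 Caspase-Glo 3/7 read-out, rat primary kidney proximal tubule cells. Compound exposure 16 h, 37 °C; detection after 1 h at RT. Activity scaled to DMSO and 10 uM staurosporine.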

[8] = biological target: Cytochrome P450 3A4 (Homo sapiens) (UniProt P08684); test: qHTS Assay for Inhibitors and Substrates of Cytochrome P450 3A4 (AID 884); further: on the % scale 0 is the no-effect control and ±100 the full control effect; nearly all actives have a fitted effect of over 50% in size
Chain of Cytochrome P450 3A4 (Homo sapiens) (P08684 whole entry, looked up): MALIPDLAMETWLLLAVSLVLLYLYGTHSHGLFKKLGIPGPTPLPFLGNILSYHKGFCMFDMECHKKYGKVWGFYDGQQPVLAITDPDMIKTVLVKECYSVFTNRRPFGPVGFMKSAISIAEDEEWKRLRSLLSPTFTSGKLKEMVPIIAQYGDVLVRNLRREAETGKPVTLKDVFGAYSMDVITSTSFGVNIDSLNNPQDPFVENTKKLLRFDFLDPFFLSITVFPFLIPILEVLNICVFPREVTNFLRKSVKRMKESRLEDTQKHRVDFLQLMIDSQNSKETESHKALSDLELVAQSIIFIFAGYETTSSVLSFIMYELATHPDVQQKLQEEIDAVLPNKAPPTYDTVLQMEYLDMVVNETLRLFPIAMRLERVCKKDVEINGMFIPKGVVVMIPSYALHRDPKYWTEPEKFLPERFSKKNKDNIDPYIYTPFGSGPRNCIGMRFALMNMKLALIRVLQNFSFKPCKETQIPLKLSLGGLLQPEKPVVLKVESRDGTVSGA
Method in brief: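 20 nM human CYP3A4 with 25 uM Luciferin-PPXE (at KM) in 200 mM KPO4, preincubated 10 min with compound; NADPH regeneration started a 60 min RT reaction. Luciferin detected by luminescence, normalized to 57 uM ketoconazole as full inhibition.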

[9] = Cell Viability - LYMP2-001 (AID 921);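 further: 0% = DMSO only and full inhibition = tetraoctylammonium bromide control wells; nearly all actives have a fitted effect of over 70% in size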
Method in brief: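 A lymphoblastoid cell line of human origin was treated with library compounds across a concentration series for 24 hours, and viable cell number was estimated from ATP-driven luciferase light output. Hill modeling gave AC50.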

[10] = MultiTox-Fluor Cytotoxicity Assay - LYMP1-001 - Dead Cells (AID 946);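 further: 0% = DMSO and 100% = tetraoctylammonium bromide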
Method in brief: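 LYMP1-001 lymphoblastoid cells (2500/well) treated 16 h at 37 C. Dead-cell protease cleavage of bis-AAF-R110 read at Ex/Em 485/520. Normalized to DMSO and 15 uM tetraoctylammonium bromide; AC50 from Hill fits.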

[11] = MultiTox-Fluor Cytotoxicity Assay - LYMP1-001 - Live Cells (AID 947);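 further: 0% = DMSO only and full inhibition = tetraoctylammonium bromide control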
[12] = Cell Viability - LYMP1-002 - Assay at 16 hr (AID 948);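 further: 0% = DMSO alone and full effect = 92 µM tetraoctylammonium bromide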
Method in brief: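 In this qHTS, lymphoblastoid LYMP1-002 cells (human) receive compounds for 16 hr at 37 C. Viability is taken from CellTiter-Glo ATP luminescence, and AC50 derives from standard Hill fits.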

[13] = MultiTox-Fluor Cytotoxicity Assay - LYMP1-002 - Live Cells (AID 955); further: on the % scale 0 is the no-effect control and ±100 the full control effect
Method in brief: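 Human lymphoblastoid LYMP1-002 cells, 2500/well in complete medium, rested 5 hr at 37 C, then exposed to compounds for 16 hr at 37 C. Live-cell protease cleavage of GF-AFC read by fluorescence (Ex/Em 405/510) after 60 min at room temperature; AC50 from Hill fits.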

[14] = MultiTox-Fluor Cytotoxicity Assay - LYMP1-002 - Dead Cells (AID 960);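 further: 0% = DMSO and 100% = tetraoctylammonium bromide; nearly all actives have a fitted effect of over 60% in size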
Method in brief: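 Human lymphoblastoid cells (LYMP1-002), 2500/well in complete medium, were exposed to compounds for 16 hr at 37 C. Dead-cell protease activity was read as bis-AAF-R110 fluorescence (Ex/Em 485/520), normalized to DMSO and 15 uM tetraoctylammonium bromide; AC50 from Hill fits.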

[15] = MultiTox-Fluor Cytotoxicity Assay - LYMP1-003 - Dead Cells (AID 961);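 further: 0% = DMSO and 100% = tetraoctylammonium bromide; nearly all actives have a fitted effect of over 70% in size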
Method in brief: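 LYMP1-003 human lymphoblastoid cells (2500/well) exposed to compound 16 h at 37 C in complete medium; dead-cell protease read with bis-AAF-R110 fluorescence (Ex/Em 485/520) after 60 min at room temperature. Normalized to DMSO and 15 uM tetraoctylammonium bromide; AC50 from Hill fit.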

[16] = MultiTox-Fluor Cytotoxicity Assay - LYMP1-003 - Live Cells (AID 962);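 further: 0% = DMSO only and full loss = 92 µM tetraoctylammonium bromide; cytotoxic hits lower the live-cell protease signal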
Method in brief: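 LYMP1-003 human lymphoblastoid cells (2500/well) in complete medium were preincubated 5 hr at 37 C, then exposed to compounds for 16 hr at 37 C. Live-cell protease cleavage of GF-AFC read by fluorescence (Ex/Em 405/510); AC50 from Hill fits.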

[17] = Cell Viability - LYMP1-003 - Assay at 24 hr (AID 963);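 further: plate controls were DMSO only for no effect and tetraoctylammonium bromide positive control for full effect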
Method in brief: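 Human lymphoblastoid LYMP1-003 cells (2500/well) were rested 5 hr at 37 C, then exposed to compounds in complete medium for 24 hr at 37 C. Cellular ATP was quantified by CellTiter-Glo luminescence, and AC50 values came from Hill fits of concentration-response data.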

[18] = Cell Viability - LYMP1-003 - Assay at 40 hr (AID 964); further: on the % scale 0 is the no-effect control and ±100 the full control effect; nearly all actives have a fitted effect of over 60% in size
Method in brief: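 Human lymphoblastoid LYMP1-003 cells, 2500/well in complete medium, rested 5 hr at 37 C, then exposed to compounds for 40 hr at 37 C. Viability read as intracellular ATP by CellTiter-Glo luminescence; AC50 from Hill fits of concentration-response data.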

[19] = Cell Viability - LYMP2-003 (AID 965);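 further: cells exposed to compounds for 24 h before reading; 0% = DMSO only and full effect = 92 µM tetraoctylammonium bromide; nearly all actives have a fitted effect of over 50% in size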
Method in brief: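 qHTS, human lymphoblastoid line, 2500 cells/well, complete medium. 24 h drug, 37 C. ATP-based luminescent readout; Hill-fit AC50.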

O=C1CCCCC1
inactive: caspase-3 activation [1] 1.1% | outcome [2] | caspase-3 activation [3] 0.476% | caspase-3 activation [4] 0.988% | outcome [5] | outcome [6] | Potency [7] | Potency [8] | Potency [9] | outcome [10] | outcome [11] | outcome [12] | outcome [13] | outcome [14] | Potency [15] | Potency [16] | Potency [17] | Potency [18] | Potency [19]

c1ccc2c(c1)Oc1ccccc1S2
inactive: caspase-3 activation [1] -0.346% | outcome [2] | caspase-3 activation [3] -0.0621% | caspase-3 activation [4] -0.379% | outcome [5] | outcome [6] | Potency [7] | Potency [8] | Potency [9] | outcome [10] | outcome [11] | outcome [12] | outcome [13] | outcome [14] | Potency [15] | Potency [16] | Potency [17] | Potency [18] | Potency [19]

CCNc1ccccc1
inactive: caspase-3 activation [1] -0.0326% | outcome [2] | caspase-3 activation [3] -0.349% | caspase-3 activation [4] -0.687% | outcome [5] | outcome [6] | Potency [7] | Potency [8] | Potency [9] | outcome [10] | outcome [11] | outcome [12] | outcome [13] | outcome [14] | Potency [15] | Potency [16] | Potency [17] | Potency [18] | Potency [19]

CC(=O)c1cc(C)oc1C
inactive: caspase-3 activation [1] 0.543% | outcome [2] | caspase-3 activation [3] -0.25% | caspase-3 activation [4] 0.799% | outcome [5] | outcome [6] | Potency [7] | Potency [8] | Potency [9] | outcome [10] | outcome [11] | outcome [12] | outcome [13] | outcome [14] | Potency [15] | Potency [16] | Potency [17] | Potency [18] | Potency [19]

CCN(C(=O)N(CC)c1ccccc1)c1ccccc1
inactive: caspase-3 activation [1] 0.257% | outcome [2] | caspase-3 activation [3] 2.86% | caspase-3 activation [4] 0.606% | outcome [5] | outcome [6] | Potency [7] | Potency [8] | Potency [9] | outcome [10] | outcome [11] | outcome [12] | outcome [13] | outcome [14] | Potency [15] | Potency [16] | Potency [17] | Potency [18] | Potency [19]

O=C1OC(=O)c2cc([N+](=O)[O-])ccc21
inactive: caspase-3 activation [1] -0.00553% | outcome [2] | caspase-3 activation [3] -0.24% | caspase-3 activation [4] -0.39% | outcome [5] | outcome [6] | Potency [7] | Potency [8] | Potency [9] | outcome [10] | outcome [11] | outcome [12] | outcome [13] | outcome [14] | Potency [15] | Potency [16] | Potency [17] | Potency [18] | Potency [19]

Cc1ccc(C(=O)O)cc1
inactive: caspase-3 activation [1] -0.126% | outcome [2] | caspase-3 activation [3] 1.11% | caspase-3 activation [4] 0.649% | outcome [5] | outcome [6] | Potency [7] | Potency [8] | Potency [9] | outcome [10] | outcome [11] | outcome [12] | outcome [13] | outcome [14] | Potency [15] | Potency [16] | Potency [17] | Potency [18] | Potency [19]

CCC(C)(C)C
inactive: caspase-3 activation [1] 0.949% | outcome [2] | caspase-3 activation [3] -0.587% | caspase-3 activation [4] -1.96% | outcome [5] | outcome [6] | Potency [7] | Potency [8] | Potency [9] | outcome [10] | outcome [11] | outcome [12] | outcome [13] | outcome [14] | Potency [15] | Potency [16] | Potency [17] | Potency [18] | Potency [19]

Clc1ccccn1
inactive: caspase-3 activation [1] 0.0313% | outcome [2] | caspase-3 activation [3] -0.264% | caspase-3 activation [4] 0.154% | outcome [5] | outcome [6] | Potency [7] | Potency [8] | Potency [9] | outcome [10] | outcome [11] | outcome [12] | outcome [13] | outcome [14] | Potency [15] | Potency [16] | Potency [17] | Potency [18] | Potency [19]

Fc1ccccc1
inactive: caspase-3 activation [1] -0.0832% | outcome [2] | caspase-3 activation [3] -0.374% | caspase-3 activation [4] -1.91% | outcome [5] | outcome [6] | Potency [7] | Potency [8] | Potency [9] | outcome [10] | outcome [11] | outcome [12] | outcome [13] | outcome [14] | Potency [15] | Potency [16] | Potency [17] | Potency [18] | Potency [19]

CCCCOCCOCCOCCCC
inactive: caspase-3 activation [1] -0.157% | outcome [2] | caspase-3 activation [3] -0.168% | caspase-3 activation [4] -0.809% | outcome [5] | outcome [6] | Potency [7] | Potency [8] | Potency [9] | outcome [10] | outcome [11] | outcome [12] | outcome [13] | outcome [14] | Potency [15] | Potency [16] | Potency [17] | Potency [18] | Potency [19]

Nc1cccc(C(F)(F)F)c1
inactive: caspase-3 activation [1] 2.31% | outcome [2] | caspase-3 activation [3] -0.107% | caspase-3 activation [4] 2.75% | outcome [5] | outcome [6] | Potency [7] | Potency [8] | Potency [9] | outcome [10] | outcome [11] | outcome [12] | outcome [13] | outcome [14] | Potency [15] | Potency [16] | Potency [17] | Potency [18] | Potency [19]

O=C1CCC(=O)O1
inactive: caspase-3 activation [1] 0.974% | outcome [2] | caspase-3 activation [3] 0.691% | caspase-3 activation [4] 0.163% | outcome [5] | outcome [6] | Potency [7] | Potency [8] | Potency [9] | outcome [10] | outcome [11] | outcome [12] | outcome [13] | outcome [14] | Potency [15] | Potency [16] | Potency [17] | Potency [18] | Potency [19]

BrC(Br)C(Br)Br
inactive: caspase-3 activation [1] -0.634% | outcome [2] | caspase-3 activation [3] 0.661% | caspase-3 activation [4] -0.575% | outcome [5] | outcome [6] | Potency [7] | Potency [8] | Potency [9] | outcome [10] | outcome [11] | outcome [12] | outcome [13] | outcome [14] | Potency [15] | Potency [16] | Potency [17] | Potency [18] | Potency [19]
